The values that follow come from PubChem BioAssay (NCATS).

Inconclusive results are not listed. Unmarked numbers belong to inactive results. Activity calls are given as the source filed them. Calls follow the shape of the dose curve; as a rule, active = well fitted cell-killing curve with a large enough effect; inconclusive = small, poorly fitted or top-dose-only effect, or effect the other way; inactive = no such curve, though single readings can be large or run the other way.
Also: nearly all actives have a fitted effect of over 35% in size.
Potency is read from the fitted curve at half-maximal effect.

The first test is described as follows: Quantitative highthroughput screen to assess conditional lethalithy of SEM cells grown in Human Plasma-Like Medium with dialyzed fetal bovine serum (HPLM+ds) (AID 1963882). The following applies: SEM B-ALL cells in HPLM+ds, CellTiter-Glo viability, 48 h; series mostly up to 45.8 µM; viability: at the top concentration. Summed up: (§1)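 Each medium arm—HPLM with 10% dialyzed FBS, or RPMI1640 with 5 mM glucose and 10% untreated or dialyzed FBS—was screened against an 11-point, 3-fold compound titration for 48 h at 37 °C, with CellTiter-Glo luminescence as endpoint.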
As for `CO[C@H]1/C=C\O[C@@]2(C)Oc3c(C)c(O)c4c(O)c(c5c(nc6cc(C)ccn65)c4c3C2=O)NC(=O)C(C)=CC=C[C@H](C)[C@H](O)[C@@H](C)[C@@H](O)[C@@H](C)[C@H](OC(C)=O)[C@H]1C`, the Potency is 18.7 µM (active).
Still for that read-out and setting: the value for `O=C(Cc1cccc(OC(F)(F)F)c1)Nc1ccc(CCCCc2nnc(NC(=O)Cc3ccccn3)s2)nn1` was 0.0524 µM (active); that for `Cc1cn2c(-c3cn[nH]c3)cnc2c(Nc2ccc(C(=O)N3CCNCC3)cc2F)n1` was 13.2 µM (active); that for `CC(C)=CCCC(C)=CCCC(C)=CCSc1ccccc1C(=O)O` was 6.62 µM (active).
For `CS(=O)(=O)Oc1ccc2c(NC(N)=O)c(C(=O)c3ccc(Cl)cc3Cl)oc2c1`, the “viability” value is 102%.
Consider `Cc1cc(=O)c2c(O)c3c(O)cc(=O)c4c3c3c(cc(O)c1c23)C(C)(C)C=4O`, for which the “viability” value was 80.8%.

A further test is described as follows: Quantitative highthroughput screen to assess conditional lethalithy of SEM cells grown in RPMI1640 with unreated serum (RPMI+s) (AID 1963883).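 As to viability: 100% = DMSO wells and 0% = empty wells without cells.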 Particulars: SEM B-ALL cells, CellTiter-Glo viability, 48 h; series mostly up to 45.8 µM; viability: at the top concentration. An outline of the steps: as §1
For `C[C@@H](Oc1ccc2[nH]nc(C=Cc3cnn(CCO)c3)c2c1)c1c(Cl)cncc1Cl`, the Potency was 0.264 µM (active).
With `CCCCC[C@H](O)C=C[C@H]1[C@H](O)CC(=O)[C@H]1CCCCCCC(=O)O`, the Potency was 4.18 µM (active).
On the same count and under the same terms, the value for `Cc1cn2c(-c3cn[nH]c3)cnc2c(Nc2ccc(C(=O)N3CCNCC3)cc2F)n1` was 14.8 µM (active); that for `C[C@]12CC[C@@H]3c4ccc(O)cc4CC[C@H]3[C@H]1CC[C@H]2O` was 18.7 µM (active).
`CC(C)=CCCC(C)=CCCC(C)=CCSc1ccccc1C(=O)O`: the Potency is 6.62 µM (active).
Regarding `CS(=O)(=O)Oc1ccc2c(NC(N)=O)c(C(=O)c3ccc(Cl)cc3Cl)oc2c1`, the “viability” value was 98.4%.

A further test is described as follows: Quantitative highthroughput screen to assess conditional lethalithy of SEM cells grown in RPMI1640 with dialyzed fetal bovine serum (RPMI+ds) (AID 1963884).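 As to viability: 100% = DMSO control wells and 0% = empty wells without cells.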 Particulars: SEM B-ALL cells, RPMI+dialyzed FBS, CellTiter-Glo viability, 48 h; series mostly up to 45.8 µM; viability: at the top concentration. Summed up: as §1
As to `CN1CCN(CCCN2c3ccccc3Sc3ccc(Cl)cc32)CC1`, the “viability” value is 84.2%.
For `CO[C@H]1/C=C\O[C@@]2(C)Oc3c(C)c(O)c4c(O)c(c5c(nc6cc(C)ccn65)c4c3C2=O)NC(=O)C(C)=CC=C[C@H](C)[C@H](O)[C@@H](C)[C@@H](O)[C@@H](C)[C@H](OC(C)=O)[C@H]1C`, the Potency was 14.8 µM (active).
Regarding `Cc1cn2c(-c3cn[nH]c3)cnc2c(Nc2ccc(C(=O)N3CCNCC3)cc2F)n1`, the Potency is 14.8 µM (active).
On to `C[C@]12CC[C@@H]3c4ccc(O)cc4CC[C@H]3[C@H]1CC[C@H]2O`, for which the Potency is 20.9 µM (active).
The same measure, in the same setting: the value for `CC(C)=CCCC(C)=CCCC(C)=CCSc1ccccc1C(=O)O` was 11.8 µM (active).
`CS(=O)(=O)Oc1ccc2c(NC(N)=O)c(C(=O)c3ccc(Cl)cc3Cl)oc2c1`: the “viability” value was 106%.
The same measure, in the same setting: under `Cc1cc(=O)c2c(O)c3c(O)cc(=O)c4c3c3c(cc(O)c1c23)C(C)(C)C=4O` stands 86.9%.
